Consider 20 compounds from the supplement of paper PMC10849652.

Test in all cases: log2 fold change, soluble protein after heating vs DMSO (PISA); higher = thermal stabilisation; K562 cells, 10 uM, 30 min; active = over 0.2 and 3.5 SD of the protein, either way, in both replicates (recomputed)
In one experiment the target is AAGAB (UniProt Q6PD74). In outline:
(§1)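 Soluble protein was quantified by TMTpro 16plex LC-MS/MS after channel sums were equalised. It was obtained as the supernatant after 21,000xg for 90 min from pooled aliquots of K562 cells (2×10^6 cells/mL, 10 μM compound, 30 min) heated for 3 min across 48°C-58°C and extracted in PBS with 0.5% NP-40 at 4°C. Thermal stability values are relative to control samples and come from duplicates. They are given as log2 fold changes.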

The target in experiment [1] is AAK1 (UniProt A0A096LP25). In outline:
as §1

Experiment [2] concerns the target AAK1 (UniProt Q2M2I8). In outline:
as §1

Of roughly 7,900 targets only a part is listed; those with a hit were picked by preference. About 0.6% of all pairs of compound and target were hits. Unmarked numbers belong to inactive results.

AAK1 (UniProt Q2M2I8), sequence (Q2M2I8 whole entry, looked up): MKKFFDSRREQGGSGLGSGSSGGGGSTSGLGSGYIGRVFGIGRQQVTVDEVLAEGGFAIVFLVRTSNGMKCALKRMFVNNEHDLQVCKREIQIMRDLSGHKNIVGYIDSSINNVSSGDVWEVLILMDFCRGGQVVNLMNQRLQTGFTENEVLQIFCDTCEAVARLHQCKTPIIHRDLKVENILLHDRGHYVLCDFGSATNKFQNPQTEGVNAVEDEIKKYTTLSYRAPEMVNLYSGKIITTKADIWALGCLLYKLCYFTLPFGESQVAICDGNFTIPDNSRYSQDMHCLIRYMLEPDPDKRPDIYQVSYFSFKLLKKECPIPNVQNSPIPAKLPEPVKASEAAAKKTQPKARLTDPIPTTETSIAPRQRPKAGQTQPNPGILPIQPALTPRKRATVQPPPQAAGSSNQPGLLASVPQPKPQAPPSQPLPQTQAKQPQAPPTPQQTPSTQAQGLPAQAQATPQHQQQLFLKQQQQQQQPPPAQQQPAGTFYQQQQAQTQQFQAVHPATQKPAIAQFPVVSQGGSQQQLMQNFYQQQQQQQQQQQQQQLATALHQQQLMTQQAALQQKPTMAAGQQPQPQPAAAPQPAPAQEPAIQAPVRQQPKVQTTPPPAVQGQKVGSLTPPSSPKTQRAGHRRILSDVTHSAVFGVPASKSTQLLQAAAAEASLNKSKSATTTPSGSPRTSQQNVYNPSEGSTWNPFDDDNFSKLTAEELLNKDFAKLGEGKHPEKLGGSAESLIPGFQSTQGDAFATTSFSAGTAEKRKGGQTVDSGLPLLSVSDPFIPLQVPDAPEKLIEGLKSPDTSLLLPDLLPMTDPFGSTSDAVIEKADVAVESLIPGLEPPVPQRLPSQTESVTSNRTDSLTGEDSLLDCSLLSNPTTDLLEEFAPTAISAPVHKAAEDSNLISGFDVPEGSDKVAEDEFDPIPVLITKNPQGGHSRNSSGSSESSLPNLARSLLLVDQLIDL
AAGAB, sequence (Q6PD74 whole entry, looked up): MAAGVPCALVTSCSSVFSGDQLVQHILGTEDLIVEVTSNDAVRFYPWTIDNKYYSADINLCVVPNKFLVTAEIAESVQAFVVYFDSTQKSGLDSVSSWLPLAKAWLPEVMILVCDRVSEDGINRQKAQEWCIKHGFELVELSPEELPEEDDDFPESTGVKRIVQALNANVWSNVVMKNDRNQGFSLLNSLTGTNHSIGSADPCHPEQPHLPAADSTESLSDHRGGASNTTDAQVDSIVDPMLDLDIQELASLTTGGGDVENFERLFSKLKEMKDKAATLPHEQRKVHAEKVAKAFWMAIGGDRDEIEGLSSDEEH

For `COc1ccc(Cn2ccc3ccc(C(=O)NO)cc32)cc1`, the log2 fold change is -0.017 with AAGAB, -0.089 with AAK1 [1] and 0.048 in the experiment with AAK1 [2].
In the case of `O=C(Nc1nc2ccccc2n1CCN1CCOCC1)c1cccc([N+](=O)[O-])c1` [IRAK-1-4 Inhibitor I], the log2 fold change was -0.016 in the experiment with AAGAB, -0.063 in the experiment with AAK1 [1] and -0.085 in the experiment with AAK1 [2].
In the same order, the values of `Cc1cc(SCc2sc(-c3ccc(C(F)(F)F)cc3)nc2C)ccc1OCC(=O)O` are 0.051, -0.048 and 0.096.
With `CC[C@@H]1C(=O)N(C)c2cnc(Nc3ccc(C(=O)N[C@H]4CC[C@H](N5CCN(CC6CC6)CC5)CC4)cc3OC)nc2N1C(C)C` [volasertib], the log2 fold change in the experiment with AAGAB was -0.551 (active); with AAK1 [2] it was 0.121.
As to `CC1=C(C(=O)Nc2cc3cn[nH]c3cc2F)C(c2ccc(C(F)(F)F)cc2)CC(=O)N1` (stereo unspecified), the log2 fold change was -0.004 with AAGAB, -0.113 in the experiment with AAK1 [1] and -0.055 with AAK1 [2].
In the same order, the values of `C[C@@H]1COCCN1c1cc(C2(S(C)(=O)=O)CC2)nc(-c2cccc3[nH]ccc23)n1` are -0.035, 0.012 and 0.028.
For `CCCS(=O)(=O)Nc1ccc(F)c(C(=O)c2c[nH]c3ncc(Cl)cc23)c1F`, the log2 fold change with AAGAB is 0.144; in the experiment with AAK1 [2], -0.028.
As for `Oc1cc(-c2nc(-c3ccccc3)[nH]c2-c2ccncc2)ccc1Cl`, the log2 fold change was 0.066 in the experiment with AAGAB, 0.017 with AAK1 [1] and 0.073 with AAK1 [2].
In the same order, the values of `CC(C)(C)Cn1c(N)nc2ccc(-c3[nH]c(C(C)(C)C)nc3-c3ccc(F)cc3)nc21` [ralimetinib] are 0.065, -0.01 and 0.04.
Turning to `CNc1nc(-c2ccc3c(N)n[nH]c3c2)cc(N2C[C@@H](C(=O)NC3CCCCC3)CC[C@H]2C)n1`, the log2 fold change with AAGAB is -0.084; with AAK1 [1] it was 0.244; with AAK1 [2], 0.252.
As for `COc1cc2ncnc(Nc3ccc(F)c(Cl)c3)c2cc1OCCCN1CCOCC1` [gefitinib], the log2 fold change was -0.027 with AAGAB, -0.049 in the experiment with AAK1 [1] and -0.097 with AAK1 [2].
In the case of `Cc1ccc(NC(=O)c2cccc(N(C)C)c2)cc1NC(=O)c1ccc(O)cc1`, the log2 fold change with AAGAB is -0.063; with AAK1 [1] it was -0.011; in the experiment with AAK1 [2], 0.
In the same order, the values of `FC(F)(F)c1ccc(/C=C/c2nc(COc3ccc(CCCCn4ccnn4)cc3)co2)cc1` [mubritinib] are 0.017, -0.124 and -0.066.
For the compound `Cn1cncc1[C@@](N)(c1ccc(Cl)cc1)c1ccc2c(c1)c(-c1cccc(Cl)c1)cc(=O)n2C` [tipifarnib], the log2 fold change in the experiment with AAGAB is -0.031; with AAK1 [2], -0.057.
Consider `C[C@@H](Oc1cc(-c2cnn(C3CCNCC3)c2)cnc1N)c1c(Cl)ccc(F)c1Cl` [crizotinib], for which the results for the log2 fold change in the experiment with AAGAB, in the experiment with AAK1 [1] and in the experiment with AAK1 [2] were -0.134, 0.124 and 0.169, respectively.
In the same order, the values of `CNC(=O)c1ccc(Nc2ncc(C(F)(F)F)c(NCc3nccnc3N(C)S(C)(=O)=O)n2)cc1` [defactinib] are -0.187, 0.037 and -0.106.
The like results for `CS(=O)(=O)N1CCN(Cc2cc3nc(-c4cccc5[nH]ncc45)nc(N4CCOCC4)c3s2)CC1` [pictilisib] were, in that order, 0.039, 0.16 and 0.087.
For `NC(=O)Nc1cc(-c2cccc(F)c2)sc1C(=O)N[C@H]1CCCNC1`, the log2 fold change in the experiment with AAGAB is -0.071; with AAK1 [1] it was 0.318; with AAK1 [2], 0.28.
On to `CS(=O)(=O)CCNCc1ccc(-c2ccc3ncnc(Nc4ccc(OCc5cccc(F)c5)c(Cl)c4)c3c2)o1` [lapatinib], for which the figures for the log2 fold change in the experiment with AAGAB and in the experiment with AAK1 [2] were -0.038 and 0.038, respectively.
`CC[C@H](C)[C@H](NC(=O)[C@H]([C@@H](C)CC)N(C)C(C)=O)C(=O)N[C@H](C(=O)N[C@@H](CC(C)C)C(=O)[C@@]1(C)CO1)[C@@H](C)O` [epoxomicin]: the values for the log2 fold change in the experiment with AAGAB, in the experiment with AAK1 [1] and with AAK1 [2] were 0.006, -0.098 and 0.031, respectively.
